Reference: the supplement of paper PMC12282887
± gives the standard deviation of the averaged measurements.

Columns and labels:
Assay in all cases: promoter activity interaction Z-score (Lux/OD deviation from empty-vector control); higher = stronger promoter induction by the compound
[1] = test system: E. coli BW25113 acrABp lux reporter
In short: (§1)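 In 384-well plates, 40 µl LB Lennox cultures of E. coli BW25113 with low-copy luxCDABE promoter reporters grew at 37°C. Optical density at 600 nm and light output were recorded every 30 min for 12 h, with windows of 0–8 h for wild type and 1–9 h for deletion strains, and wells under 10% of the median growth value were left out. Each value is a Z-transformed residual of growth-normalised luminescence fitted against a control.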

[2] = test system: E. coli BW25113 marRABp lux reporter
In short: as §1

[3] = test system: E. coli BW25113 micFp lux reporter
In short: as §1

[4] = test system: E. coli BW25113 ompFp lux reporter
In short: as §1

[5] = test system: E. coli BW25113 robp lux reporter
In short: as §1

[6] = test system: E. coli BW25113 soxSp lux reporter
In short: as §1

[7] = test system: E. coli BW25113 tolCp lux reporter
In short: as §1

[8] = 0.0054 µg/ml, genetic background: wild type
[9] = 0.0054 µg/ml, genetic background: ΔmarA
[10] = 0.0054 µg/ml, genetic background: Δrob
[11] = 0.0054 µg/ml, genetic background: ΔsoxS
[12] = 0.011 µg/ml, genetic background: wild type
[13] = 0.011 µg/ml, genetic background: ΔmarA
[14] = 0.011 µg/ml, genetic background: Δrob
[15] = 0.011 µg/ml, genetic background: ΔsoxS
[16] = 0.022 µg/ml, genetic background: wild type
[17] = 0.022 µg/ml, genetic background: ΔmarA
[18] = 0.022 µg/ml, genetic background: Δrob
[19] = 0.022 µg/ml, genetic background: ΔsoxS
[20] = 0.044 µg/ml, genetic background: wild type

**Q.** `C[C@H]1[C@H](NC(=O)/C(=N\OC(C)(C)C(=O)O)c2csc(N)n2)C(=O)N1S(=O)(=O)O` [Aztreonam] was tested. Which “promoter activity interaction Z-score” value [1, 8] did it give?
**A.** -0.253 ± 0.084

**Q.** And the “promoter activity interaction Z-score” value [1, 9]?
**A.** -0.209 ± 1.9

**Q.** What about the “promoter activity interaction Z-score” value [1, 10] of the same compound?
**A.** -0.333 ± 0.022

**Q.** And the “promoter activity interaction Z-score” value [1, 11]?
**A.** -0.321 ± 0.053

**Q.** And the “promoter activity interaction Z-score” value [1, 12]?
**A.** 0.0466 ± 0.11

**Q.** What about the “promoter activity interaction Z-score” value [1, 13] of the same compound?
**A.** 1.29 ± 1.5

**Q.** What about the “promoter activity interaction Z-score” value [1, 14] of the same compound?
**A.** -0.509 ± 0.068

**Q.** And the “promoter activity interaction Z-score” value [1, 15]?
**A.** -0.163 ± 0.42

**Q.** What about the “promoter activity interaction Z-score” value [1, 16] of the same compound?
**A.** -0.332 ± 0.23

**Q.** What about the “promoter activity interaction Z-score” value [1, 17] of the same compound?
**A.** 0.66 ± 1.8

**Q.** What about the “promoter activity interaction Z-score” value [1, 18] of the same compound?
**A.** -0.535 ± 0.26

**Q.** And the “promoter activity interaction Z-score” value [1, 19]?
**A.** -0.424 ± 0.41

**Q.** What about the “promoter activity interaction Z-score” value [2, 8] of the same compound?
**A.** -0.108 ± 0.36

**Q.** And the “promoter activity interaction Z-score” value [2, 9]?
**A.** 0.583 ± 0.95

**Q.** And the “promoter activity interaction Z-score” value [2, 10]?
**A.** -0.202 ± 0.19

**Q.** And the “promoter activity interaction Z-score” value [2, 11]?
**A.** -0.188 ± 0.0033

**Q.** What about the “promoter activity interaction Z-score” value [2, 12] of the same compound?
**A.** 0.0506 ± 0.094

**Q.** And the “promoter activity interaction Z-score” value [2, 13]?
**A.** -0.139 ± 0.26

**Q.** And the “promoter activity interaction Z-score” value [2, 14]?
**A.** -0.0608 ± 0.52

**Q.** What about the “promoter activity interaction Z-score” value [2, 15] of the same compound?
**A.** -0.218 ± 0.047

**Q.** And the “promoter activity interaction Z-score” value [2, 16]?
**A.** 0.0487 ± 0.33

**Q.** What about the “promoter activity interaction Z-score” value [2, 17] of the same compound?
**A.** 0.0272 ± 0.41

**Q.** And the “promoter activity interaction Z-score” value [2, 18]?
**A.** -0.0627 ± 0.18

**Q.** And the “promoter activity interaction Z-score” value [2, 19]?
**A.** -0.214 ± 0.088

**Q.** What about the “promoter activity interaction Z-score” value [3, 8] of the same compound?
**A.** -0.16 ± 0.07

**Q.** And the “promoter activity interaction Z-score” value [3, 9]?
**A.** 0.09 ± 0.019

**Q.** And the “promoter activity interaction Z-score” value [3, 10]?
**A.** -0.0804 ± 0.089

**Q.** What about the “promoter activity interaction Z-score” value [3, 11] of the same compound?
**A.** -0.271 ± 0.15

**Q.** And the “promoter activity interaction Z-score” value [3, 12]?
**A.** 0.0711 ± 0.15

**Q.** And the “promoter activity interaction Z-score” value [3, 13]?
**A.** 0.045 ± 0.1

**Q.** What about the “promoter activity interaction Z-score” value [3, 14] of the same compound?
**A.** -0.174 ± 0.022

**Q.** And the “promoter activity interaction Z-score” value [3, 15]?
**A.** 0.375 ± 0.11

**Q.** And the “promoter activity interaction Z-score” value [3, 16]?
**A.** -0.368 ± 0.07

**Q.** What about the “promoter activity interaction Z-score” value [3, 17] of the same compound?
**A.** 0.0282 ± 0.096

**Q.** What about the “promoter activity interaction Z-score” value [3, 18] of the same compound?
**A.** -0.184 ± 0.33

**Q.** And the “promoter activity interaction Z-score” value [3, 19]?
**A.** -0.331 ± 0.2

**Q.** What about the “promoter activity interaction Z-score” value [4, 8] of the same compound?
**A.** 0.304 ± 0.71

**Q.** What about the “promoter activity interaction Z-score” value [4, 9] of the same compound?
**A.** 1.01 ± 0.48

**Q.** What about the “promoter activity interaction Z-score” value [4, 10] of the same compound?
**A.** 0.73 ± 0.63

**Q.** What about the “promoter activity interaction Z-score” value [4, 11] of the same compound?
**A.** -0.689 ± 0.21

**Q.** And the “promoter activity interaction Z-score” value [4, 12]?
**A.** 0.141 ± 0.14

**Q.** What about the “promoter activity interaction Z-score” value [4, 13] of the same compound?
**A.** 1.02 ± 0.8

**Q.** What about the “promoter activity interaction Z-score” value [4, 14] of the same compound?
**A.** -0.364 ± 0.87

**Q.** What about the “promoter activity interaction Z-score” value [4, 15] of the same compound?
**A.** 0.129 ± 0.2

**Q.** And the “promoter activity interaction Z-score” value [4, 16]?
**A.** -0.19 ± 0.57

**Q.** And the “promoter activity interaction Z-score” value [4, 17]?
**A.** 1.43 ± 0.23

**Q.** And the “promoter activity interaction Z-score” value [4, 18]?
**A.** -0.565 ± 1.7

**Q.** And the “promoter activity interaction Z-score” value [4, 19]?
**A.** -0.303 ± 0.73

**Q.** What about the “promoter activity interaction Z-score” value [5, 8] of the same compound?
**A.** -0.543 ± 0.46

**Q.** What about the “promoter activity interaction Z-score” value [5, 9] of the same compound?
**A.** 1.13 ± 0.88

**Q.** What about the “promoter activity interaction Z-score” value [5, 10] of the same compound?
**A.** -0.203 ± 0.46

**Q.** And the “promoter activity interaction Z-score” value [5, 11]?
**A.** -1.41 ± 0.17

**Q.** And the “promoter activity interaction Z-score” value [5, 12]?
**A.** 0.385 ± 0.037

**Q.** And the “promoter activity interaction Z-score” value [5, 13]?
**A.** 1.33 ± 2

**Q.** What about the “promoter activity interaction Z-score” value [5, 14] of the same compound?
**A.** -0.405 ± 0.69

**Q.** And the “promoter activity interaction Z-score” value [5, 15]?
**A.** -0.722 ± 0.24

**Q.** What about the “promoter activity interaction Z-score” value [5, 16] of the same compound?
**A.** -0.69 ± 0.072

**Q.** What about the “promoter activity interaction Z-score” value [5, 17] of the same compound?
**A.** -0.124 ± 0.43

**Q.** What about the “promoter activity interaction Z-score” value [5, 18] of the same compound?
**A.** -1.16 ± 1.2

**Q.** What about the “promoter activity interaction Z-score” value [5, 19] of the same compound?
**A.** -1.07 ± 0.27

**Q.** What about the “promoter activity interaction Z-score” value [6, 8] of the same compound?
**A.** 0.278 ± 0.064

**Q.** And the “promoter activity interaction Z-score” value [6, 9]?
**A.** 0.333 ± 0.11

**Q.** And the “promoter activity interaction Z-score” value [6, 10]?
**A.** -0.00514 ± 0.076

**Q.** What about the “promoter activity interaction Z-score” value [6, 11] of the same compound?
**A.** -0.126 ± 0.11

**Q.** And the “promoter activity interaction Z-score” value [6, 12]?
**A.** 0.305 ± 0.13

**Q.** And the “promoter activity interaction Z-score” value [6, 13]?
**A.** 0.172 ± 0.0071

**Q.** What about the “promoter activity interaction Z-score” value [6, 14] of the same compound?
**A.** -0.21 ± 0.25

**Q.** And the “promoter activity interaction Z-score” value [6, 15]?
**A.** 0.164 ± 0.46

**Q.** What about the “promoter activity interaction Z-score” value [6, 16] of the same compound?
**A.** 0.0318 ± 0.13

**Q.** What about the “promoter activity interaction Z-score” value [6, 17] of the same compound?
**A.** 0.1912 ± 0.0014

**Q.** What about the “promoter activity interaction Z-score” value [6, 18] of the same compound?
**A.** -0.194 ± 0.19

**Q.** And the “promoter activity interaction Z-score” value [6, 19]?
**A.** -0.106 ± 0.33

**Q.** What about the “promoter activity interaction Z-score” value [6, 20] of the same compound?
**A.** -0.0693 ± 0.29

**Q.** And the “promoter activity interaction Z-score” value [7, 8]?
**A.** -0.174 ± 0.12

**Q.** And the “promoter activity interaction Z-score” value [7, 9]?
**A.** 0.0726 ± 0.53

**Q.** And the “promoter activity interaction Z-score” value [7, 10]?
**A.** -0.67 ± 1.8

**Q.** What about the “promoter activity interaction Z-score” value [7, 11] of the same compound?
**A.** -1.94 ± 0.062

**Q.** And the “promoter activity interaction Z-score” value [7, 12]?
**A.** 0.647 ± 0.59

**Q.** And the “promoter activity interaction Z-score” value [7, 13]?
**A.** -0.497 ± 0.27

**Q.** And the “promoter activity interaction Z-score” value [7, 14]?
**A.** -0.241 ± 1

**Q.** What about the “promoter activity interaction Z-score” value [7, 15] of the same compound?
**A.** -0.196 ± 0.045

**Q.** And the “promoter activity interaction Z-score” value [7, 16]?
**A.** 0.105 ± 0.69

**Q.** And the “promoter activity interaction Z-score” value [7, 17]?
**A.** -0.22 ± 1.1

**Q.** What about the “promoter activity interaction Z-score” value [7, 18] of the same compound?
**A.** 1.61 ± 1

**Q.** What about the “promoter activity interaction Z-score” value [7, 19] of the same compound?
**A.** -0.251 ± 0.32

**Q.** And the “promoter activity interaction Z-score” value [7, 20]?
**A.** -1.04
